Source: article PMC8159961, “Exploring protein hotspots by optimized fragment pharmacophores” (Nature Communications, 2021)

These molecules were tested against histone methyltransferase SET domain containing 2 (SETD2) (Homo sapiens, UniProt Q9BYW2) (assay: primary screen, binary call; higher = more effect of the substance).
Description: The Chemiluminescence assay evaluates SETD2 specific tri -methylation activity towards histone H3K36. The kit consist s of recombinant SETD2, S-adenosylmethionine and a specific H3K36me3 antibody and was performed according to the manufacturer’s protocol (Catalo g- No. 52060, https://bpsbioscience.com/setd2 -chemiluminescent-assay-kit-52060). Values were blank corrected and normalized . Enzymatic activities were calculated relative to the positive control of the kit (full enzymatic activity) and to the known SET doma in inhibitor Sinefungin28 used as negative control (complete enzymatic activity inhibition). Compounds used were diluted in DMSO.

Chain of histone methyltransferase SET domain containing 2 (SETD2) (Q9BYW2 whole entry, looked up, the tested form may be a part): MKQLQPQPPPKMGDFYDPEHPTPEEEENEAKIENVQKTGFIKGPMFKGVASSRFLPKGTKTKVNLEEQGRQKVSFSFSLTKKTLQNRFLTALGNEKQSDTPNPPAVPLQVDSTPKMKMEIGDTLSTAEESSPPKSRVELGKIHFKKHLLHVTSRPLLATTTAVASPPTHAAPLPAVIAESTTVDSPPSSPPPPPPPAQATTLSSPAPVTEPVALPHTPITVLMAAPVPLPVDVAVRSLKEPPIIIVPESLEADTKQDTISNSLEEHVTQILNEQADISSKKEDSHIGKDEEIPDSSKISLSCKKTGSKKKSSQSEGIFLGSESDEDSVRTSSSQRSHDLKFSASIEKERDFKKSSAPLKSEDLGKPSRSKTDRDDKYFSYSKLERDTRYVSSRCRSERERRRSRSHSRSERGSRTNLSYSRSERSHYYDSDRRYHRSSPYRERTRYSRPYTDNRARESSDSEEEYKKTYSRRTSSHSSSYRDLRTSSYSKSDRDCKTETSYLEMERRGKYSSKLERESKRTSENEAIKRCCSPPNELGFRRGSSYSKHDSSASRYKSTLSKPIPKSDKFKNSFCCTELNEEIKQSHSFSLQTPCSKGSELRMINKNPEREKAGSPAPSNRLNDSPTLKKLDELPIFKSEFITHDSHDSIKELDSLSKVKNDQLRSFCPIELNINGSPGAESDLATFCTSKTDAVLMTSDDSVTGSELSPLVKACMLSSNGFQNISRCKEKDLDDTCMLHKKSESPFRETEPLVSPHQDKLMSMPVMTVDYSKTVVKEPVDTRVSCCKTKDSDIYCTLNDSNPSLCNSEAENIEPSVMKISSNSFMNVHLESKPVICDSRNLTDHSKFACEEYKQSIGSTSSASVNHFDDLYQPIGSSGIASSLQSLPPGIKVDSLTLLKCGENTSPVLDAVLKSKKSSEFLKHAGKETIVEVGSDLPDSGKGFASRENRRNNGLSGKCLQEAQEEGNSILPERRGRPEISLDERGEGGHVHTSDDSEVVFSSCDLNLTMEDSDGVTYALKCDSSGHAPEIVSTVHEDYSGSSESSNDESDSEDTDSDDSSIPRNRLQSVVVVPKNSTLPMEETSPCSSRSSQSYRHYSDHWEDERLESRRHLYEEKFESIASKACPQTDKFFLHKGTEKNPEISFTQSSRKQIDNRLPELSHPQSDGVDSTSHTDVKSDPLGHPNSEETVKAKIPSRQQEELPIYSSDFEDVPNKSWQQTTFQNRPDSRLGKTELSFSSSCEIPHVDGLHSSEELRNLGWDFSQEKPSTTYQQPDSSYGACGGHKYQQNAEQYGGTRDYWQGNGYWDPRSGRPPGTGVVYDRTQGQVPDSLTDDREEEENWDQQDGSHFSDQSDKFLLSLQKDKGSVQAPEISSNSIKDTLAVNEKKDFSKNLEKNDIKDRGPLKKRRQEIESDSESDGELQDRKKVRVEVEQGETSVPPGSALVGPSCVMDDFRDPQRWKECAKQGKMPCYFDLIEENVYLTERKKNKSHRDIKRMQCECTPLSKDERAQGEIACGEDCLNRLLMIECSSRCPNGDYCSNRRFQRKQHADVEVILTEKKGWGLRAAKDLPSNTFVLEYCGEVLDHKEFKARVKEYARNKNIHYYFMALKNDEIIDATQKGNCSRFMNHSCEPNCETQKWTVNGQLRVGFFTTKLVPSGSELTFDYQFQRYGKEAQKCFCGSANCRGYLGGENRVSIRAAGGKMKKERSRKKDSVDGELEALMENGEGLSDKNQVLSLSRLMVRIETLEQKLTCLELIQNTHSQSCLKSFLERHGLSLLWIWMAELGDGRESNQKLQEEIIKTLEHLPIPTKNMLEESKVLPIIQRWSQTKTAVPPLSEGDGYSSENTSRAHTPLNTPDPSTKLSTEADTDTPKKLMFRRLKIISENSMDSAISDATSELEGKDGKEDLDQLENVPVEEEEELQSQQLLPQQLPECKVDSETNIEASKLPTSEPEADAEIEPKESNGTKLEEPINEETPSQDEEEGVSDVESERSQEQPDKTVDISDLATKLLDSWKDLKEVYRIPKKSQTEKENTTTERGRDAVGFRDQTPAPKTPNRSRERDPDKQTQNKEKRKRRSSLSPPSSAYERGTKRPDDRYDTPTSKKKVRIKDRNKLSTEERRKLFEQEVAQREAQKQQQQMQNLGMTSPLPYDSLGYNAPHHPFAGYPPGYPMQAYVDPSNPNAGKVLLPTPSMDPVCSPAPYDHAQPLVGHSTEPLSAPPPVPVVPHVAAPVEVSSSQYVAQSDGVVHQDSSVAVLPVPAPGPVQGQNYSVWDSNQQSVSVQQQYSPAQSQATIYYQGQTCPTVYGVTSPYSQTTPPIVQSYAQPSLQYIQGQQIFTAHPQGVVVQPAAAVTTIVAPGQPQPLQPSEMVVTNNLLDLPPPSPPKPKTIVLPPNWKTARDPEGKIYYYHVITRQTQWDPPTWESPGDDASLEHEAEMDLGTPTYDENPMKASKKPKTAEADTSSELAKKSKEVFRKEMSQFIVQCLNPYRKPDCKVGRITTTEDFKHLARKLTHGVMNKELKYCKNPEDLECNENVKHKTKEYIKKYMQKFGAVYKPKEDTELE

SMILES	SETD2
Cc1cc(-c2ccccc2)n[nH]1	0 (inactive)
O=C(c1ccncc1)N1CCNCC1	0 (inactive)
O=c1[nH]c2c(s1)CCC2	0 (inactive)
c1cnc2c(c1)NCCC2	0 (inactive)
O=c1[nH]ncc2c1oc1ccccc12	0 (inactive)
Cc1ccc(CCNc2ccccc2)cn1	0 (inactive)
O=C(c1ccccc1)N1CCC(CO)CC1	0 (inactive)
Cn1nc(C(F)(F)F)cc1O	0 (inactive)
CC1CCc2sc(C(=O)O)cc2C1 (stereo not shown)	1 (active)
Cc1cnc(C(F)(F)F)cn1	0 (inactive)
Cc1cc(C)c2c(=O)[nH]n(C)c2n1	0 (inactive)
O=C1NC(=O)/C(=C\c2cccs2)N1	1 (active)
Nc1ccc(SC(F)F)cc1	0 (inactive)
O=C1CC(CSc2ccc(Cl)cc2)=NN1	0 (inactive)
NC(c1ccccc1)c1ccccc1	0 (inactive)
Cc1ccc(C)n1Cc1ccccc1Cl	0 (inactive)
O=C1CSC(Nc2ccc(F)cc2)=N1	0 (inactive)
CC(=O)c1sc(-c2ccc(O)cc2)nc1C	0 (inactive)
CCc1nccn1CC(=O)O	0 (inactive)
CS(=O)(=O)c1ccc(OC(F)(F)F)cc1	0 (inactive)

SMILES	SETD2
CC(=O)c1ccc2c(c1)CCCN2	0 (inactive)
CCc1ccc(NC2=NCCCS2)cc1	0 (inactive)
O=C(O)CC1CCC(=O)N1 (stereo not shown)	0 (inactive)
Fc1ccc2c(C3CCNCC3)c[nH]c2c1	0 (inactive)
NC(=O)N1CCC(C(=O)O)CC1	0 (inactive)
FC1(F)CNCC(F)(F)O1	0 (inactive)
O=C(CN1CCCC1)c1ccccc1Cl	0 (inactive)
Clc1ccc2nnnn2n1	0 (inactive)
CC1C(=O)NC(=O)N1c1ccc(Cl)cc1 (stereo not shown)	0 (inactive)
COc1ccccc1CC1CCNCC1.Cl	0 (inactive)
CC(CN)N1CCc2sccc2C1 (stereo not shown)	0 (inactive)
Nc1ccc(-c2ccccc2)cc1C(=O)O	0 (inactive)
CC(=O)c1ccc2c(c1)CNCC2	0 (inactive)
O=C1CNCCN1c1ccccc1	0 (inactive)
COc1ccccc1N1CCNCC1	0 (inactive)
O=C(O)C1CCN(c2ncccn2)CC1	0 (inactive)
Cc1nc(-c2ccccc2)cs1	0 (inactive)
Brc1ccc(-c2ccon2)cc1	0 (inactive)
O=C(Nc1ccccc1)C1CC1	0 (inactive)
COc1ccc(C2=CCNCC2)cc1	0 (inactive)
